The results in this text go back to PubChem BioAssay (NCI).

Some test systems named below: MOLT-4 leukemia; SR leukemia; RPMI-8226 leukemia; OVCAR-8 ovarian; OVCAR-5 ovarian; OVCAR-4 ovarian; SK-OV-3 ovarian; IGROV1 ovarian; OVCAR-3 ovarian; HS 578T breast; NCI/ADR-RES ovarian; T-47D breast; BT-549 breast; MDA-MB-435 melanoma; SW-620 colon; MCF7 breast; HCT-116 colon; HCC-2998 colon; KM12 colon.
Holding throughout (assay): NCI-60 one-dose screen, 48 h (100 = growth as untreated, 0 = no growth, -100 = all killed)
What all share (details): 10 µM unless noted

Values joined by “and” are separate entries in the source; they are usually repeats but may differ in a detail not shown here. Equal values may be shown once. This is part of a sample that, as a whole, favours compounds with a hit. Of some 83,000 tested, about 20% had one in any assay.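 Cells were grown in 96-well plates and exposed to the test compound at a single concentration for 48 hours; results are reported as percent growth, with values below 10 considered active.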 A number with no mark means an inactive call. Active and inactive are the calls of the source.

For the compound `Cn1cc(-c2csc(-c3cn(CCCCN4CCOCC4)c4ccc(F)cc34)n2)c2cccnc21`, the growth was 46.7% in the test with MOLT-4 leukemia; 37% in the test on SR leukemia; 49% with RPMI-8226 leukemia; 81.3% in the test on OVCAR-8 ovarian; 79.5% with OVCAR-5 ovarian; 84.5% with OVCAR-4 ovarian. For the same compound, the growth with SK-OV-3 ovarian is 84%; with IGROV1 ovarian it was 65.4%; in the test on OVCAR-3 ovarian, 90%; in the test on HS 578T breast it was 41.1%; in the test with NCI/ADR-RES ovarian it was 76.8%; in the test on T-47D breast, 76.9%. The growth with BT-549 breast was 65.3%; in the test with MDA-MB-435 melanoma it was 38.1%; with SW-620 colon it was 19.7%; in the test with MCF7 breast, 78.4%; in the test on HCT-116 colon, 83%; in the test on HCC-2998 colon it was 92.4%. Besides, in the test with KM12 colon, the growth is 52.5%.

Regarding `CC1(C)S[C@H]2CC[C@H]3OC(=O)[C@@H]1N23`, the growth is 75.1% with MOLT-4 leukemia; 92.6% with SR leukemia; 79.5% with RPMI-8226 leukemia; 102% in the test on OVCAR-8 ovarian; 91.1% with OVCAR-5 ovarian; 97.2% with OVCAR-4 ovarian. The growth in the test with SK-OV-3 ovarian is 111%; in the test with IGROV1 ovarian, 39.4%; in the test on OVCAR-3 ovarian, 132%; in the test with HS 578T breast, 112%; in the test with NCI/ADR-RES ovarian, 93.8%; with T-47D breast, 104%. Also, the growth in the test on BT-549 breast was 85.3%; with MDA-MB-435 melanoma, 93.3%; in the test on SW-620 colon, 113%; with MCF7 breast, 103%; with HCT-116 colon it was 103%; with HCC-2998 colon it was 97.7%. The growth with KM12 colon was 111%.

For `Cc1ccc(N2CCN(CCC#N)CC2)cc1`, the growth in the test on MOLT-4 leukemia is 105%; in the test on SR leukemia it was 99.3%; with RPMI-8226 leukemia, 96.7%; in the test with OVCAR-8 ovarian, 97.3%; in the test with OVCAR-5 ovarian it was 92.5%; in the test on OVCAR-4 ovarian it was 110%. Moreover, the growth in the test with SK-OV-3 ovarian was 93.4%; in the test with IGROV1 ovarian, 95.5%; with OVCAR-3 ovarian, 106%; with HS 578T breast, 135%; with NCI/ADR-RES ovarian, 98.8%; in the test with T-47D breast, 90.9%. Besides, the growth was 79% with BT-549 breast; 101% in the test with MDA-MB-435 melanoma; 90.3% with SW-620 colon; 73.8% with MCF7 breast; 95.7% with HCT-116 colon; 88% in the test on HCC-2998 colon. The growth in the test with KM12 colon is 90%.

With `CC(=O)Cc1ccc2c(c1)OCO2`, the growth with MOLT-4 leukemia is 121%; in the test with SR leukemia it was 122%; in the test with RPMI-8226 leukemia, 113%; in the test with OVCAR-8 ovarian, 96.6%; in the test on OVCAR-5 ovarian it was 94%; in the test on OVCAR-4 ovarian it was 135%. Besides, the growth was 107% in the test on SK-OV-3 ovarian; 111% in the test on IGROV1 ovarian; 110% with OVCAR-3 ovarian; 111% in the test with HS 578T breast; 103% in the test on NCI/ADR-RES ovarian; 103% in the test on T-47D breast. Besides, the growth in the test with BT-549 breast is 106%; in the test on MDA-MB-435 melanoma, 105%; in the test with SW-620 colon, 110%; with MCF7 breast, 115%; with HCT-116 colon it was 102%; in the test on HCC-2998 colon it was 102%. Moreover, the growth in the test with KM12 colon is 96.1%.

Turning to `CO[C@H]1[C@H](O[C@@H]2C[C@@H]3C/C=C/C(=O)O[C@@H](CO)C[C@H](O)[C@@H]4C[C@H](C)[C@H](C/C=C\C=C\[C@H](C)C[C@H](C2)O3)O4)O[C@@H](C)[C@H](O)[C@H]1O`, the growth with MOLT-4 leukemia is 43.8%; in the test with SR leukemia, 85.2%; with RPMI-8226 leukemia it was 28.1%; with OVCAR-8 ovarian, 42.6%; in the test on OVCAR-5 ovarian, 71.2%; in the test on OVCAR-4 ovarian, 30.1%. The growth with SK-OV-3 ovarian was 54%; with IGROV1 ovarian, 71%; in the test on OVCAR-3 ovarian, 60.2%; in the test with HS 578T breast, 95.1%; in the test on NCI/ADR-RES ovarian, 55.8%; in the test on T-47D breast it was 20.8%. For the same compound, the growth is 53.9% with BT-549 breast; 64.3% in the test on MDA-MB-435 melanoma; 76.6% in the test on SW-620 colon; 29.1% in the test on MCF7 breast; 57% in the test with HCT-116 colon; 53.6% in the test on HCC-2998 colon. Further, the growth in the test with KM12 colon was 68.1%.

Take `CC1(C)N(Nc2ccccc2)C(=O)C2CCCN21` (stereo not drawn): the growth was 15.1% with MOLT-4 leukemia; 14.2% in the test with SR leukemia; 13.7% with RPMI-8226 leukemia; 87% in the test with OVCAR-8 ovarian; 75.1% in the test with OVCAR-5 ovarian; 70.8% with OVCAR-4 ovarian. The growth was 85.1% in the test with SK-OV-3 ovarian; 72.7% with IGROV1 ovarian; 0.57% (active) in the test on OVCAR-3 ovarian; 85.9% in the test on HS 578T breast; 85.9% with NCI/ADR-RES ovarian; 56.8% with T-47D breast. Further, the growth is 13.6% in the test on BT-549 breast; 12.5% in the test with MDA-MB-435 melanoma; 62.5% in the test with SW-620 colon; 80.1% with MCF7 breast; 12.1% with HCT-116 colon; 88.1% with HCC-2998 colon. In the test on KM12 colon, the growth is 15.7%.

As for `O=C(O)C1C(C(=O)O)C2(Cl)C(Cl)=C(Cl)C1(Cl)C2(Cl)Cl` (stereo not drawn), the growth in the test with MOLT-4 leukemia is 115% and 106%; with SR leukemia it was 104% and 118%; with RPMI-8226 leukemia, 94% and 115%; with OVCAR-8 ovarian it was 107% and 101%; in the test with OVCAR-5 ovarian it was 91.4% and 108%; with OVCAR-4 ovarian, 105% and 110%. In addition, the growth is 103% and 107% with SK-OV-3 ovarian; 109% and 118% with IGROV1 ovarian; 99.8% and 112% in the test on OVCAR-3 ovarian; 116% with HS 578T breast; 111% and 106% with NCI/ADR-RES ovarian; 98.7% with T-47D breast. Also, the growth is 104% and 107% in the test with BT-549 breast; 100% and 106% with MDA-MB-435 melanoma; 98.5% and 101% with SW-620 colon; 104% and 96.8% in the test with MCF7 breast; 101% and 107% in the test on HCT-116 colon; 102% in the test on HCC-2998 colon. The growth with KM12 colon is 100% and 105%.
